# Compounds without any hit were thinned out: in the full panel of roughly 83,000, 20% have a hit.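 Note: values are percent growth. 100 is the growth of untreated cells, values between 100 and 0 indicate rising inhibition; between -100 and 0 indicates cell death.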 Values without a mark were called inactive. Activity calls are given as the source filed them.
# Test system: HOP-92 NSCLC
# Experiment: NCI-60 one-dose screen, 48 h (100 = growth as untreated, 0 = no growth, -100 = all killed)
# Conditions: 10 µM unless noted
# Protocol: Growth inhibition of the HOP-92 human Non-Small Cell Lung tumor cell line is measured as a screen for anti-cancer activity. Cells are grown in 96 well plates and exposed to the test compound for 48 hours. Compounds are tested at a single concentration, which is 10^-5 M for most compounds. The reported endpoint is percent growth (GI% or GIPRCNT), where numbers from 0 - 100% represent growth inhibition, and numbers from -100% - 0 represent cell death. For example, a value of 40 represents 60% growth inhibition. A value of 0 means no net growth occurred over the course of the experiment. A value of -40 indicates 40% of cells at the beginning of the experiment died by the end of the experiment. A value of -100 means all cells are dead at the end of the experiment.
# NCI-60 Human Tumor Cell Lines Screen was performed using the standard one-dose NCI protocol, which is described in more detail at https://dtp.cancer.gov/discovery_development/nci-60/default.htm.
# Compounds with GIPRCNT values below 10 were considered active. Activity score was based on GIPRCNT using the following formula: […]
# Score is 0 for GIPRCNT values of 100 or above, 50 for GIPRCNT values of 0, and 100 for GIPRCNT values of -100.
row,SMILES,growth
1,OC1(c2ccc(Cl)cc2Cl)c2ccccc2C2=NCCN21 (stereo not given),-2.5% (active)
2,Cc1cc([N+](=O)[O-])c(Cl)cc1NS(=O)(=O)c1ccccc1,-3.58% (active)
3,CN(C)P1(N(C)C)=NP(N(C)C)(N(C)C)=NP(N(C)C)(N(C)C)=N1,76%
4,N#Cc1ncc(/N=C/c2ccc(N(CCCl)CCCl)cc2)s1,78.5%
5,COc1cc(C2CC(=O)Nc3nc(N)[se]c32)c(OC)c2c1OCO2 (stereo not given),105%
6,C/C(=N/OC(=O)N(C)C)c1ccc(Cl)cc1Cl,108%
7,CNC(=O)Oc1cccc(OC)c1,125%
8,COP(=S)(OC)Oc1ccc(SC)c(C)c1,72.6%
9,CCC[CH2][Sn]([CH2]CCC)([CH2]CCC)[O]C(=O)c1ccc(Cl)cc1Cl,-84.6% (active)
10,CCC1CN1P(=O)(OCCOC)N1CC1CC (stereo not given),98.4%
11,COc1ccc(/C=C(/C(=O)N2CCCC2)c2cc(OC)c(OC)c(OC)c2)cc1N,46.1%
12,Oc1ccc(O)c2c1C1(Cl)C(Cl)=C(Cl)C2(Cl)C1(Cl)Cl,12%
13,CC(CC(C#N)(c1ccccc1)c1ccccc1)N1CCOCC1 (stereo not given),83.5%
14,Oc1c(Br)cc(Br)cc1Br.[Cu+2],90.5%
15,CCN(CC)CCOc1c(C(C)C)cccc1C(C)C,106%
16,CC(C)(C)[Si](C)(C)OC1[C@@H](O[Si](C)(C)C(C)(C)C)[C@@H](CNC(=O)NC(=O)CF)O[C@H]1n1cnc2c(NC(=O)Nc3ccccc3)ncnc21 (stereo not given in full),48.5%
17,CCN1CC2(CN(CC)C1=S)C(=O)NC(=O)NC2=O,53.9%
18,C#CC1(O)CCC2(C)C(CCC3C4CCC(=O)C4(C)CCC32)C1 (stereo not given),86.1%
19,Cc1cccc(N(C)c2cccc3c2C(=O)[Se]C3)c1C,81.4%
20,CC(=O)Nc1ccc(Cc2ccc(NC(C)=O)cc2)cc1,45.6%

row,SMILES,growth
1,COc1cccc2c1C(=O)c1c(O)c3c(c(O)c1C2=O)CC(O)(/C(C)=N/NC(=O)CCC(=O)N/N=C(\C)C1(O)Cc2c(O)c4c(c(O)c2C(OC2CC(N)C(O)C(C)O2)C1)C(=O)c1c(OC)cccc1C4=O)CC3OC1CC(N)C(O)C(C)O1 (stereo not given),-40.3% [5 µM] (active)
2,CC(=O)OC1CCC2(C)C(=CCC3C4CC(CN5CC5)C(=O)C4(C)CCC32)C1 (stereo not given),92.1%
3,COc1cc(C2CC(=O)Nc3nc(N)[se]c32)cc(OC)c1OC (stereo not given),138%
4,c1ccc(CCN2CCCCC2Cc2ccccc2)cc1 (stereo not given),100%
5,O=C(CCCN1CCC2(CC1)C(=O)NCN2c1ccc(F)cc1)c1ccc(F)cc1,102%
6,Oc1ccc(Br)cc1CN1CCN(Cc2ccc(Cl)cc2)CC1,24.8%
7,O=C(/C=C/c1ccccc1)N[C@@H](CO)Cc1cnc[nH]1,100%
8,C/C(=N/OC(=O)N(C)C)c1cc(Cl)ccc1Cl,107%
9,C[C@]12C[C@H](O)[C@H]3[C@@H](CCC4=CC(=O)CC[C@@]43C)[C@@H]1CC[C@@H]2O,95.5%
10,CNC(=O)O/N=C(/C)c1ccc(Cl)cc1,86.4%
11,N#C[Se]CCN1C(=O)C2C(C1=O)[C@H]1C=C[C@@H]2S1 (stereo not given in full),-46.3% (active)
12,COc1ccc(C(=O)c2ccc([As]=O)cc2)cc1 (stereo not given),-96.1% (active)
13,Nc1ccc(N)c2c1Oc1ccccc1O2,74.8%
14,Cn1cnnc1[S-].[Au+].c1ccc([PH+](c2ccccc2)c2ccccc2)cc1,-58.1% (active)
15,COc1ccc(CN2CCN(Cc3ccccc3)CC2)c(O)c1,87.9%
16,Oc1ccccc1OB(Oc1ccccc1O)N(CCCl)CCCl,74.5%
17,CC(=O)O[C@H]1CCC2C3CCC4=C/C(=N/O)CCC4(C)C3CCC21C (stereo not given in full),89.8%
18,CC(=O)N(C)C1=Nc2ccc(Cl)cc2C(c2ccccc2)=[N+]([O-])C1,92.5%
19,CCCCCCCCCCCCOc1ccc(C(=O)Oc2ccc(CSP3(=O)OCC4OC(n5cnc6c(N)ncnc65)C(F)C4OP(=O)(O)OCC4OC(n5ccc(=O)[nH]c5=O)C(F)C4O3)cc2)cc1 (stereo not given),86.9%
20,CC[C@]12C=CCN3CC[C@@]4(c5ccc(OC)cc5N(C)[C@H]4[C@@](O)(C(=O)OC)[C@@H]1OC(=O)CCCN1CCN(CCCC(=O)O[C@@H]4[C@]5(CC)C=CCN6CC[C@@]7(c8ccc(OC)cc8N(C)[C@H]7[C@@]4(O)C(=O)OC)[C@@H]65)CC1)[C@@H]32,-63.3% (active)
